Compound activity from PubChem.
Only some compounds are listed: those with a hit (about 4.7% of all), similar ones and a draw of the others.
Pyk2 oligo antag – blocks oligomerization of human Pyk2 in cells; z-score (the deposit names both 25 µM and 10 µM); Q293 cells, Pyk2 FERM NanoBiT luminescence; active compounds read low; Q14289; actives 0.83% (n = 99,000); AID 1347419;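 active = Z-score of -3 or lower, scaled per plate to the spread of control and sample wells; inactive = z-score above -3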;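 also: negative z-score means lost luminescence so less FERM oligomerization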
SDO1 yeast rescue – restores growth of sdo1-depleted yeast. S. cerevisiae sdo1-depleted JHY4D growth rescue, OD600 30 h; active compounds read high; pdr5 snq2 efflux-pump mutant strain. z-score at 10 µM. actives 0.21% (n = 140,000). AID 817;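 active = z-score above 3 at both the 24 hr and the 30 hr optical density reads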
PLK1 inh – inhibitors of human PLK1 kinase | recombinant PLK1 kinase, TR-FRET peptide phosphorylation | inhibition, % at 10 µM | actives 0.53% (n = 97,000);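 active = inhibition of 50% or more in the single-concentration screen; inactive = inhibition below 50%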
Cav32 inh – blocks human Cav3.2 T-type calcium channel; O95180; Cav3.2-expressing cells, Fluo-4 calcium fluorescence FDSS; active compounds read low; B-score at 10 µM; actives 4% (n = 100,000);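 active = single-dose well whose peak fluorescence ratio is a statistical outlier from its plate by either plate-standardised score or position-corrected B-score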
Plk1 PBD FP – inhibitors of human Plk1 polo box domain binding | P53350 | Plk1 PBD phosphopeptide binding, fluorescence polarization | inhibition, %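 (tested at about 20 µM)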 | actives 0.13% (n = 97,000) | AID 693; in the data active = inhibition above about 34%, passing the limit was not always enough
DAT uptake mod – modulates human dopamine transporter uptake under cocaine; B-score at 10 µM; LLC-PK1 hDAT cells, [14C]-dopamine uptake with cocaine IC80; actives deviate in either direction; AID 449768; Q01959; actives 1.3% (n = 110,000);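 active = Z score or B-score, a plate-position-corrected score, falls beyond the plate's 99.7% confidence bounds, in either direction; inactive = both scores lie inside the 99.7% bounds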
A number is an active result; n = inactive; x = no result given.

SMILES | Pyk2 oligo antag | SDO1 yeast rescue | PLK1 inh | Cav32 inh | Plk1 PBD FP | DAT uptake mod
CCOc1ccccc1NC(=O)CN(c1ccc(C)cc1)S(=O)(=O)c1c(C)noc1C | n | n | n | -4.72 | n | n
CC(C)Oc1ccc(C2CC(=O)N(c3ccc(N(C)C)cc3)C2=O)cc1 (stereo not given) | -4.2 | n | n | n | n | n
Cc1nn(-c2nc3ccccc3n2Cc2ccccc2)c2c1C(=O)CC(C)(C)C2 | -4.03 | n | n | -4.97 | n | n
CCOC(=O)C(=CNc1ccc(C)cc1C)C(=O)OCC | -3.2 | n | n | n | n | n
Nc1ccc2nc(SCc3ccc([N+](=O)[O-])cc3)sc2c1 | n | n | n | x | n | x
CCN(CC)c1ccc(NC(=O)CN2CCN(c3nc(C)cc(C)n3)CC2)cc1 | n | n | x | -4.2 | x | n
O=C(Cn1cnc2c(nnn2Cc2ccc(F)cc2)c1=O)NCc1ccco1 | n | n | n | -4.2 | n | n
Cc1ccc(-c2nc(CS(=O)CC(=O)NCCN3CCOCC3)c(C)o2)cc1 (stereo not given) | x | n | 59.1 | n | n | n
c1ccc(CSc2nnnn2-c2ccc3c(c2)OCCO3)nc1 | n | n | n | n | n | n
O=C(N/N=C/c1cccn1-c1cccc(C(=O)O)c1)Nc1ccccc1 | x | n | x | x | x | x
Fc1ccc(NCc2nnc(SCc3nnc(-c4ccccc4)o3)n2Cc2ccccc2)cc1 | n | n | n | -8.34 | n | n
O=C(CN1C(=O)NC2(CCCCCC2)C1=O)N1CCC(Cc2ccccc2)CC1 | n | n | n | 4.28 | n | n
Cc1cnc(NC(=O)Cc2c[nH]c3ccccc23)s1 | n | n | n | n | n | n
Cc1c(N2C(=O)c3ccc(Br)cc3C2=O)c(=O)n(-c2ccccc2)n1C | n | n | n | -4.37 | n | n
O=C(CSc1ncn(-c2ccccc2)n1)Nc1ccc(Br)cn1 | n | n | n | -5.4 | n | n
N#CCCN1CCN(C(=S)c2ccc(-c3ccc(Cl)c(Cl)c3)o2)CC1 | n | n | n | n | n | n
O=C(N/N=C/c1ccc(Br)cc1)c1ccc(Br)o1 | x | n | x | x | x | x
Fc1ccc(-c2ccc(/C=N\n3cnnc3)o2)cc1Cl | x | n | x | x | x | x
O=C(/C=C/c1c[nH]c2ccccc12)c1cccc2ccccc12 | x | n | x | x | x | x
Fc1ccc(-c2cc(C(F)(F)F)nc(-n3cncn3)n2)cc1 | n | n | n | n | n | n
CSCCC(NC(=O)c1ccccc1)C(=O)Nc1ccc(NC(C)=O)cc1 (stereo not given) | x | n | x | x | x | x
O=C(COC(=O)C12CC3CC(CC(C3)C1)C2)NCCc1ccccc1 | n | n | n | n | n | n
Cc1ccc(NC(=O)/C(Cl)=C/c2ccccc2)cc1C | x | n | x | x | x | x
CCN(CC)S(=O)(=O)c1cc(NS(=O)(=O)c2cccc(Cl)c2)ccc1C | x | n | x | x | x | x
CN(C)c1nc(N)c([N+](=O)[O-])c(NCCO)n1 | x | n | x | x | x | x
SMILES | Pyk2 oligo antag | SDO1 yeast rescue | PLK1 inh | Cav32 inh | Plk1 PBD FP | DAT uptake mod
CCOC(=O)c1c(NC(=O)COc2cccc3c2CCN(C)C3=O)sc2c1CCC2 | x | n | x | x | x | x
CCn1c(SCC(=O)N2CCCc3ccccc32)nc2cccnc21 | n | n | n | n | n | n
Cc1ccc(/C=C2\SC(N3CCN(C(c4ccccc4)c4ccccc4)CC3)=NC2=O)o1 | x | n | x | x | x | x
Cc1ccc(NC(=O)C2(c3ccccc3)CC2(Cl)Cl)cc1C (stereo not given) | -3.23 | n | n | x | n | x
CCN(CC)S(=O)(=O)c1cccc(S(=O)(=O)c2cccc(S(=O)(=O)N(CC)CC)c2)c1 | n | x | n | -5.3 | n | n
COc1ccc(CCNC(=O)N2c3ccccc3Sc3ccccc32)cc1 | n | x | n | -5.92 | n | n
COc1cc(C(=O)Nc2ccc(Cl)c(C(F)(F)F)c2)cc(OC)c1OC | x | n | x | x | x | x
O=C(Cn1c(C(=O)N2CCc3ccccc3C2)cc2sccc21)c1ccccc1 | -4 | n | n | n | n | n
O=C(O)c1cccc(CSc2nc(-c3ccc(Cl)cc3)cc(C(F)(F)F)n2)c1 | n | n | n | n | n | 3.01
C/C(=N\OCc1ccccc1)c1c(O)cc(C(C)C)n(-c2ccccc2)c1=O | x | n | x | x | x | x
CCc1ccccc1NC(=O)c1ccc(CN2CCC(Cc3ccccc3)CC2)cc1 | n | n | n | -7.83 | n | -6.89
CS(=O)(=O)Nc1ccc(C2=NN(S(C)(=O)=O)C(c3ccc4c(c3)OCO4)C2)cc1 (stereo not given) | x | n | x | x | x | x
Cc1ccc(Cl)cc1N1CCN(C(=O)CSc2nnc3n2C(C)(C)Cc2ccccc2-3)CC1 | n | n | n | -5.46 | n | n
